Like-named read-outs stand apart in the source and are kept apart here.

Common to all, as to parameters: species or system human, MV4-11 + K-562 + COLO205 + SK-N-BE2 + OVCAR-8
Test [1] deals with EPHA7. The note with it: read-out: apparent Kd, compound concentrations: 100 nM and 1000 nM (sheet 'Samples'), n = 1.
Test [2] deals with BMPR1B. Conditions: read-out: apparent Kd, n = 1.
For test [3], the system named is MAP3K4. Conditions: read-out: apparent Kd, n = 1.
Test [4] relates to WEE1. Conditions: read-out: apparent Kd, n = 1.
For test [5], the system named is FES. Conditions: read-out: apparent Kd, compound concentrations: 100 nM and 1000 nM (sheet 'Samples'), n = 1.
The subject of test [6] is GRK6. The note with it: read-out: apparent Kd; compound concentrations: 100 nM and 1000 nM (sheet 'Samples'), CATDS: 6.7200037487984698E-3; n = 1.
Test [7] concerns PKN1. Conditions: compound concentrations:0.3nM, 1nM, 3nM, 10nM, 30nM, 100nM, 300nM, by the legend:Standard error of the EC50 estimation as provided by the drc package.; for Kd: read-out: apparent Kd.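 As to all read-outs here: competition pulldown with Kinobeads ε in cell lysates, inhibitor preincubated 45 min at 4 °C, bound kinases quantified by LC–MS/MS against DMSO control.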
Test [8] relates to LIMK1. The note with it: read-out: apparent Kd, compound concentrations: 100 nM and 1000 nM (sheet 'Samples'), n = 1.
The test system of test [9] is SIK3. Conditions: read-out: apparent Kd, compound concentrations: 100 nM and 1000 nM (sheet 'Samples'), n = 1.
In test [10] the test system is PDXK. Conditions: read-out: apparent Kd; compound concentrations: 100 nM and 1000 nM (sheet 'Samples'), CATDS: 3.03985195702474E-2; n = 1.
The subject of test [11] is ACAD8. Conditions: read-out: apparent Kd, n = 1.
Test [12] relates to BMPR2. The note with it: read-out: apparent Kd; compound concentrations: 100 nM and 1000 nM (sheet 'Samples'), CATDS: 4.3596889964012502E-3; n = 1.
Test [13] relates to DCTPP1. Conditions: read-out: apparent Kd, n = 1.
In test [14] the test system is MAP2K6. The note with it: read-out: apparent Kd; compound concentrations: 100 nM and 1000 nM (sheet 'Samples'), CATDS: 4.6544489898713796E-3; n = 1.
The subject of test [15] is MST1R. Conditions: read-out: apparent Kd; compound concentrations: 100 nM and 1000 nM (sheet 'Samples'), CATDS: 4.6001362310290703E-3; n = 1.
The subject of test [16] is NEK3. Conditions: read-out: apparent Kd; compound concentrations: 100 nM and 1000 nM (sheet 'Samples'), CATDS: 4.0159133314047798E-3; n = 1.
Test [17] has as its system TAOK3. Conditions: read-out: apparent Kd, n = 1.
Test [18] concerns VDAC3. Conditions: read-out: apparent Kd; compound concentrations: 100 nM and 1000 nM (sheet 'Samples'), CATDS: 4.6944952504306397E-3; n = 1.
For test [19], the system named is ACOX1. The note with it: read-out: apparent Kd; compound concentrations:100 nM and 1000 nM (sheet 'Samples'); n = 1.
The mark [20] stands for this setting: compound concentrations:100 nM and 1000 nM (sheet 'Samples').
The mark [21] stands for this setting: 1000nM,R2:0.97867991540409105,slope:0.79419686113227705,EC50 Standard Error.
[22] abbreviates: 1000nM,R2:0.99748458534068796,slope:1.1297658372901001,EC50 Standard Error.

With `CCOC(=O)N1CCC(n2cnc(-c3ccc(F)cc3)c2-c2ccnc(N)n2)CC1` [SB-219952], the potency estimated from few doses in test [1] (CATDS: 8.0080287869844797E-3) is 1690 nM.
Turning to `CNC(=O)c1ccccc1Nc1nc(Nc2ccc(N3CCOCC3)cc2)ncc1Cl.Cl` [GSK1576028A], the potency estimated from few doses in test [2] (setting [20]) was 429 nM; in test [3] (setting [20]), 1690 nM; in test [4] (setting [20]), 20.5 nM.
Regarding `O=C1N=C(NCCc2ccc(Cl)cc2)S/C1=C\c1ccc2ncccc2c1` [RO4498479-000], the potency estimated from few doses in test [5] (CATDS: 7.5853712865523596E-3) is 1210 nM; in [6], 1960 nM.
For orientation: EC50 means the concentration at which the effect is half-maximal. Consider `CCn1c(-c2nonc2N)nc2c(C#CC(C)(C)O)nc(OCCNC)cc21.Cl` [GSK949675A], for which, in [7] (setting [21]), the half-maximal effective concentration (EC50) is 4240 nM and the Kd is 4230 nM.
Regarding `COc1ccc(Nc2ncc(C#N)c(Nc3ccccc3C(N)=O)n2)cc1N1CCN(C)CC1.Cl` [GSK1558669A], the potency estimated from few doses in test [5] (CATDS: 8.0815646455300594E-3) was 387 nM; in test [8] (CATDS: 6.2092464562502302E-3), 1380 nM; in test [3] (compound concentrations: 100 nM and 1000 nM (sheet 'Samples'), CATDS: 1.60153050048602E-2), 57.9 nM; in [9] (CATDS: 6.59336570259887E-3), 968 nM; in test [4] (compound concentrations: 100 nM and 1000 nM (sheet 'Samples'), CATDS: 4.3913811824171201E-2) it was 10.4 nM.
Turning to `CN(c1ccc(NC(=O)N2CCN(CCCN3CCOCC3)CC2)cc1)c1ccnc(Nc2ccc(CS(C)(=O)=O)cc2)n1.Cl` [GW830899A], in test [10], the potency estimated from few doses is 617 nM.
Regarding `Cn1ncc2c(N)ncnc21` [SKF-18267], the potency estimated from few doses is 2010 nM in test [11] (compound concentrations: 100 nM and 1000 nM (sheet 'Samples'), CATDS: 3.4609202589527301E-3); 311 nM in [2] (compound concentrations: 100 nM and 1000 nM (sheet 'Samples'), CATDS: 8.9058122855820206E-3); 1090 nM in test [12]; 1170 nM in test [13] (compound concentrations: 100 nM and 1000 nM (sheet 'Samples'), CATDS: 4.22997641527893E-3); 1210 nM in [1] (CATDS: 4.1620084388922602E-3); 766 nM in test [5] (CATDS: 5.1575309929755304E-3). In addition, the potency estimated from few doses in test [8] (CATDS: 4.4629455520233396E-3) was 1030 nM; in [14], 943 nM; in [3] (compound concentrations: 100 nM and 1000 nM (sheet 'Samples'), CATDS: 4.0015325722358502E-3), 1340 nM; in test [15], 967 nM; in test [16] it was 1320 nM; in test [9] (CATDS: 3.59529212961178E-3), 1790 nM. For the same compound, the potency estimated from few doses is 979 nM in [17] (compound concentrations: 100 nM and 1000 nM (sheet 'Samples'), CATDS: 4.5729665408397397E-3); 926 nM in test [18]; 1180 nM in [4] (compound concentrations: 100 nM and 1000 nM (sheet 'Samples'), CATDS: 4.2054880043609797E-3).
Take `Cc1cccc(Nc2nc(N[C@H]3CCCC[C@H]3N)ncc2C(N)=O)c1.Cl` [GSK986310C]: the potency estimated from few doses in [19] is 1340 nM.
Regarding `CCn1c(-c2nonc2N)nc2c(C#CC(C)(C)O)nc(OCCN)cc21.CCn1c(-c2nonc2N)nc2c(C#CC(C)(C)O)nc(OCCN)cc21.Cl.Cl` [GSK902056A], in test [7] (setting [22]), the concentration for a half-maximal effect (EC50) is 92.3 nM and the Kd was 92.3 nM.
For `Cc1cccc(Nc2nc(N[C@H]3CCNC3)ncc2C(N)=O)c1.Cl` [GSK2197149A], in [13] (setting [20]), the potency estimated from few doses is 1150 nM.
For the compound `NC(=O)c1cc(-c2ccccc2)cc2c(C3CCNCC3)c[nH]c12` [GSK301362A], the results for the potency estimated from few doses in [11] (setting [20]) and in test [17] (setting [20]) were 1750 nM and 1570 nM, respectively.
As to `CNCc1ccc(-c2cc(-c3nc(-c4ccc(S(=O)(=O)C(C)C)cc4)cnc3N)on2)cc1` [VE-822], the potency estimated from few doses in test [2] (setting [20]) is 868 nM.
With `FC(F)(F)c1ccc(-c2ncn(CCCN3CCOCC3)c2-c2ccncc2)cc1` [SB-217780], the potency estimated from few doses in test [11] (compound concentrations: 100 nM and 1000 nM (sheet 'Samples'), CATDS: 0.18065047008749499) is 2210 nM.

The values are drawn from article PMC11062922 (Nature Chemical Biology, 2023).
